# Values without a mark were called inactive. Calls come from the whole dose curve; as a rule, active = well fitted curve in the direction sought with a large enough effect; inactive = no such curve, though single readings can be large or run the other way.
# Target: Alpha-galactosidase A (Homo sapiens) (UniProt P06280)
# Test: Counterscreen for Glucocerebrosidase Inhibitors: qHTS Assay for Human alpha-Galactosidase at pH 4.5 (AID 992); note: 0% is about no effect
# Conditions: purified enzyme, fluorogenic substrate; series mostly up to 76.9 µM; activity change, negative = inhibition: at the top concentration
# Outline: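 Fluorogenic 1536-well qHTS at pH 4.5 (citrate, Tween-20): 2 nM enzyme, 80 uM 4-MU-alpha-galactoside, 20 min room temperature, NaOH/glycine stop. Titration 0.7 nM to 77 uM, data normalized to no-enzyme and full-activity controls, Hill-fitted AC50.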
# Chain of Alpha-galactosidase A (Homo sapiens) (P06280 whole entry, looked up): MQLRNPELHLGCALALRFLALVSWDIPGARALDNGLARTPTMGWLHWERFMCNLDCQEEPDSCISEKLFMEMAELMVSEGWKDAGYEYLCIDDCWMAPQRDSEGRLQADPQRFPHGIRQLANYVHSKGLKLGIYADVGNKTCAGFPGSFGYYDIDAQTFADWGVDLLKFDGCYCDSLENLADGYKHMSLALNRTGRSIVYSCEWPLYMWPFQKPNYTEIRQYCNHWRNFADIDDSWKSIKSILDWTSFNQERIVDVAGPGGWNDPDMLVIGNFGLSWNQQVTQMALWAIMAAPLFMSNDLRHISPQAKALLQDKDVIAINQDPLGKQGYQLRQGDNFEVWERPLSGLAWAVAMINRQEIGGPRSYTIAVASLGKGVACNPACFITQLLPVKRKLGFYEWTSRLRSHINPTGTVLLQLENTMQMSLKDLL
row,Structure (SMILES),"activity change, negative = inhibition"
1,Cc1cc2c(cc1Cl)N(C(=O)Nc1ccnc3ccccc13)CC2,-1.95%
2,Nc1ncnc2c1ncn2C1CCCC1,1.95%
3,CC(=O)N[C@@H](Cc1c[nH]c2ccccc12)C(=O)OCc1cc(C(F)(F)F)cc(C(F)(F)F)c1,-11.3%
4,N=C(N)SCCc1cnc[nH]1,3.31%
5,CN(C)S(=O)(=O)c1ccc2c(c1)/C(=C/c1cc3c([nH]1)CCCC3)C(=O)N2,-7.57%
6,COc1cc(N)c(Cl)cc1C(=O)OCCN1CCCCC1,-0.321%
7,CCSC(=N)N,-2.49%
8,COc1ccccc1N1CCN(CCCCN2C(=O)c3ccccc3C2=O)CC1,1.89%
9,Cc1ccc2c(c1)C(N1CCN(C)CC1)=Nc1cccnc1N2,-1.61%
10,COc1cc(CC(=O)O)ccc1O,-1.76%
11,O=C(O)c1cc(=O)cc(C(=O)O)[nH]1,2.05%
12,COc1ccc(NC(=O)c2ccc(-c3ccc(-c4noc(C)n4)cc3C)cc2)cc1N1CCN(C)CC1,3.51%
13,O=c1[nH]ccc2c(O)cccc12,0.968%
14,Cn1c(=O)c2[nH]c(-c3ccc(S(=O)(=O)O)cc3)nc2n(C)c1=O,14.3%
15,C[C@H](NC(=O)/C(C#N)=C/c1ccc(O)c(O)c1)c1ccccc1,-2.64%
16,O=c1oc(Cl)c(Cl)c2ccccc12,-1.69%
17,O=[N+]([O-])c1cccc2cn[nH]c12,-2.75%
18,C=CC[C@H](N)C(=O)O,3.37%
19,CCC(=O)N1CCN(C(=O)c2ccccc2)CC1,-1.29%
20,CC(C)(CO)Cc1cc(C(C)(C)C)c(O)c(C(C)(C)C)c1,-9.94%

row,Structure (SMILES),"activity change, negative = inhibition"
1,NS(=O)(=O)c1cccc2c1c([N+](=O)[O-])cc1nc(O)c(O)nc12,-4.21%
2,CCCn1c(=O)c2[nH]c(-c3ccc(S(=O)(=O)O)cc3)nc2n(CCC)c1=O,17.9%
3,Cc1cccc(C(=O)NCN2CCN(c3ccccc3C#N)CC2)c1,-4.79%
4,O=C1Nc2ccc(I)cc2/C1=C/c1cc(Br)c(O)c(Br)c1,-8.35%
5,N#C/C(=C\c1ccc(O)c(O)c1)C(=O)NCCc1ccccc1,-0.207%
6,NCCCCN=C(N)N,0.0179%
7,O=c1ccc2c(OCCCCc3ccccc3)c3ccoc3cc2o1,-4.33%
8,Nc1ccc(-c2nc3ccc(-c4nc5ccc(N)cc5[nH]4)cc3[nH]2)cc1,-1.32%
9,CC(=O)NCCc1c[nH]c2ccc(O)cc12,2.49%
10,NCCS(=O)O,-1.27%
11,O=c1[nH]c2ccccc2c2ccccc12,0.225%
12,N=C(N)c1ccccc1,-1.67%
13,N#Cc1cc2nc(O)c(O)nc2cc1[N+](=O)[O-],-5.79%
14,CSC(=N)N,-0.387%
15,O=C(O)c1cccnc1C(=O)O,-3.59%
16,Cc1nc(N=Nc2ccc(C(=O)O)cc2)c(COP(=O)(O)O)c(C=O)c1O,-0.52%
17,CCCCCCC/C=C\CCCCCCCCC(=O)O,-2.71%
18,Cn1c(=O)[nH]c2ncn(C)c2c1=O,4.37%
19,Nc1ccc(-c2ccc3ccccc3n2)cc1,-0.947%
20,Cn1ccnc1,-1.18%
